Data: PubChem BioAssay AID1159580 (chemical genetic matrix, 2015)
“And” between values parts separate entries of the source, which are not always exact repeats. Identical values can stand only once. Screen size: about 5,500 compounds; about 2,000 (36%) were called active. Not shown: some 18% with an inconclusive outcome. Cut-off read from the data, not from the text of the source: active = normalized growth mostly below about 0.91 (no sharp cut-off); inconclusive = no clear call, values can overlap the other calls; inactive = mostly above about 0.92. This is one part of the list.

Assay: chemical genetic growth profiling, strain panel (AID 1159580);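 note: tested at 20 µM; growth read once vehicle control cultures reached saturation at 30 °C; 1 = growth at the plate median or of vehicle wells; lower values mean less growth of the strain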
Conditions: S. cerevisiae deletion strains, growth OD

Measured: normalized growth

CN(C)CC/C=C1/c2ccccc2COc2ccccc21
inactive: locus YAL021C, strain ccr4, hits give low values 0.99 | locus YAL026C, strain drs2, hits give low values 1.03 | locus YAL030W, strain snc1, hits give low values 1.02 | locus YBL061C, strain skt5, hits give low values 1.02 | locus YBR009C, strain hhf1, hits give low values 1.01 | locus YBR021W, strain FUR4, hits give low values 0.991 | locus YBR023C, strain chs3, hits give low values 1.03 | locus YBR171W, strain sec66, hits give low values 1.05 | locus YBR229C, strain ROT2, hits give low values 1 | locus YBR231C, strain swc5, hits give low values 1.04 | locus YBR279W, strain paf1, hits give low values 1.01 | locus YCL011C, strain gbp2, hits give low values 1.03 | locus YCL016C, strain dcc1, hits give low values 1.02 | locus YCL029C, strain bik1, hits give low values 1.02 | locus YCL069W, strain vba3, hits give low values 1.03 | locus YCR088W, strain abp1, hits give low values 1.03 | locus YDL005C, strain med2, hits give low values 1.05 | locus YDL035C, strain GPR1, hits give low values 1.03 | locus YDL040C, strain nat1, hits give low values 1.02 | locus YDL074C, strain BRE1, hits give low values 1.01 | locus YDL101C, strain DUN1, hits give low values 1.02 | locus YDL134C, strain PPH21, hits give low values 1.01 | locus YDL185W, strain tfp1, hits give low values 1.03 | locus YDL192W, strain arf1, hits give low values 1.03 | locus YDR001C, strain nth1, hits give low values 1.01 | locus YDR069C, strain doa4, hits give low values 1.02 | locus YDR101C, strain arx1, hits give low values 0.992 | locus YDR137W, strain rgp1, hits give low values 1.14 | locus YDR159W, strain sac3, hits give low values 1.05 | locus YDR162C, strain NBP2, hits give low values 1.02 | locus YDR195W, strain ref2 1.05 | locus YDR297W, strain sur2, hits give low values 1.03 | locus YDR318W, strain mcm21, hits give low values 1.02 | locus YDR334W, strain swr1, hits give low values 1.02 | locus YDR335W, strain msn5, hits give low values 1.02 | locus YDR388W, hits give low values 1.03 | locus YDR392W, strain spt3, hits give low values 0.987 | locus YDR502C, strain sam2, hits give low values 1.02 | locus YEL003W, strain gim4, hits give low values 1.03 | locus YEL037C, strain rad23, hits give low values 1.02 | locus YEL061C, strain CIN8 (second series), hits give low values 1.02 | locus YEL061C, strain CIN8, hits give low values 1.01 | locus YER015W, strain faa2, hits give low values 0.977 | locus YER016W, strain bim1, hits give low values 1.01 | locus YER110C, hits give low values 1.02 | locus YER111C, strain swi4, hits give low values 1.03 | locus YER155C, strain BEM2 (second series), hits give low values 1.01 | locus YER155C, strain BEM2, hits give low values 1.01 | locus YER167W, strain BCK2, hits give low values 1.01 | locus YFR010W, strain ubp6, hits give low values 1.02 | locus YGL078C, strain dbp3, hits give low values 1.01 | locus YGL086W, strain mad1, hits give low values 1 | locus YGL167C, strain pmr1, hits give low values 1.03 | locus YGL173C, strain kem1, hits give low values 1.03 | locus YGL227W, strain vid30, hits give low values 1.01 | locus YGL240W, strain doc1, hits give low values 1 | locus YGL248W, strain PDE1, hits give low values 1 | locus YGL253W, strain hxk2, hits give low values 1.02 | locus YGR078C, strain PAC10, hits give low values 1.01 | locus YGR135W, strain pre9, hits give low values 1.03 | locus YGR229C, strain SMI1, hits give low values 1.02 | locus YGR252W, strain gcn5, hits give low values 0.972 | locus YHR013C, strain ard1, hits give low values 0.983 | locus YHR027C, strain rpn1, hits give low values 0.983 | locus YHR030C, strain SLT2, hits give low values 1.02 and 1.03 | locus YHR079C, strain IRE1 (second series), hits give low values 1.03 | locus YHR079C, strain IRE1, hits give low values 1.06 | locus YHR094C, strain hxt1, hits give low values 1.01 | locus YHR129C, strain ARP1, hits give low values 1.01 | locus YHR142W, strain chs7, hits give low values 1.02 | locus YHR200W, strain rpn10, hits give low values 1.04 | locus YIL066C, strain RNR3, hits give low values 1.02 | locus YIL073C, strain SPO22, hits give low values 1.11 | locus YIL125W, strain kgd1, hits give low values 1.01 | locus YIR030C, strain dcg1, hits give low values 1.01 | locus YJL092W, strain hpr5, hits give low values 1.03 | locus YJL095W, strain BCK1 (second series), hits give low values 1.03 | locus YJL095W, strain BCK1, hits give low values 0.992 and 1.03 | locus YJL115W, strain asf1, hits give low values 1.03 | locus YJL129C, strain trk1, hits give low values 1.06 | locus YJL134W, strain LCB3, hits give low values 1.01 | locus YJL154C, strain vps35, hits give low values 1.02 | locus YJL164C, strain tpk1, hits give low values 1.02 | locus YJL166W, strain qcr8, hits give low values 1.01 | locus YJL168C, strain set2, hits give low values 1.01 | locus YJL187C, strain SWE1 (second series), hits give low values 1.01 | locus YJR043C, strain POL32, hits give low values 1.01 | locus YJR066W, strain TOR1, hits give low values 0.931 | locus YKL009W, strain mrt4, hits give low values 1.03
